Where “and” joins values, the source holds several entries; their conditions need not be identical. Identical values can stand only once. Calls of active or inactive are those of the source.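 The calls were made as follows, unless noted: active = inhibition at or above 50% relative to wild type and mutant plate controls; inactive = inhibition below 50%.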
Columns and labels:
[1] = inhibitors of mutant huntingtin aggregation, primary screen, imaging, exon1htt(103Q)mCFP cells, high-content imaging (AID 483;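 active = visual image review flags a hit and inhibition of aggregation exceeds 20%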;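 also: compound exposure lasted 3 days before fixation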;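 as to nuclei count: percent of the per-plate median nuclei count of sample wells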); conditions: exon1htt(103Q)mCFP cell line, aggregate imaging, at 2 µM; inhibition of aggregation: stronger effect = higher value; nuclei count: measured here: cell count, toxicity
[2] = inhibitors of E-selectin induction by TNFa, primary screen, imaging, HUVEC, immunofluorescence, MLSMR starter and 10KST1 sets (AID 487;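 active = visually confirmed hit in the image check and inhibition above 20%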;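 as to inhibition: signal is fraction of cell area covered by stained E-selectin grains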;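 as to nuclei count: 100% = median nuclei count of all wells on the same plate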); conditions: HUVEC TNFalpha-induced E-selectin immunofluorescence imaging, at 2 µM; inhibition: stronger effect = higher value; nuclei count: measured here: cell number, toxicity
[3] = DUSP6 inhibitors restoring Erk phosphorylation by chemical complementation, primary imaging in DUSP6-transfected HeLa (AID 609;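 active = compounds giving at least 50% inhibition in the cell-based MKP-3 phosphatase rescue imaging test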;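 as to inhibition: phospho-Erk level distribution per well compared with pooled transfected vehicle control wells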); conditions: HeLa MKP-3 transfected, phospho-Erk imaging KS statistic, at 10 µM, cells stimulated with TPA for 15 min
[4] = target: Dual specificity protein phosphatase 6 (Homo sapiens) (UniProt Q16828); assay: as above; conditions: HeLa MKP-3 transfected, phospho-Erk imaging KS statistic; at 10 µM; stronger effect = higher value; cells stimulated with TPA for 15 min
[5] = target: Voltage-gated potassium channel subunit beta-2 (Rattus norvegicus) (UniProt P62483); assay: KvBeta enzyme negative modulators, primary screen, biochemical, NADPH fluorescence (AID 622;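 active = fluorescence slope higher than the sample average by over 3 SD, cut at about -0.22 in these data, passing the limit was not always enough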;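 also: slope of raw intensity against log time taken from 70 to 1610 s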); conditions: recombinant KvBeta, 4-cyanobenzaldehyde reduction, at 10 µM, stronger effect = higher value
[6] = target: Voltage-gated potassium channel subunit beta-2 (Rattus norvegicus) (UniProt P62483); assay: KvBeta positive modulators, primary screen, biochemical, NADPH fluorescence (AID 623;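 active = NADPH fluorescence slope more negative than the mean of all samples by about 3 SD, 99.7% confidence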;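 also: fluorescence intensity change per second fitted from 20 to 320 s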); conditions: Recombinant KvBeta, NADPH fluorescence decrease slope, 10 min; at 10 µM; stronger effect = lower value
[7] = target: Alpha-2C adrenergic receptor (Homo sapiens) (UniProt P18825); assay: modulators of alpha2C/GIRK thallium flux, primary screen, cell-based, HEK293 alpha2C/GIRK1/2 (AID 624;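 active = fluorescence slope after compound addition differing from the mean of all screened samples at 99.7% confidence, in either direction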;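 also: slope of fluorescence ratio to pre-addition baseline per second over 15 to 24 s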); conditions: thallium flux BTC fluorescence, at 10 µM, actives lie on both sides
[8] = inhibitors of larval lipid processing in zebrafish, primary screen, whole organism, PED6 fluorescence, gall bladder and intestine (AID 686;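 active = a full or partial loss of lipid-probe fluorescence in the fish gall bladder, intestine or both, judged by eye; inactive = no fluorescence loss, or compound toxic to the fish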;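 also: larvae 5 to 7 days old with five fish per well; signal comes from phospholipase A2 cleavage of quenched PED6 carried via bile; overnight exposure to compound and PED6 before scoring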); conditions: Zebrafish larvae PED6 lipid processing, fluorescence scoring; screened at 20 µM (by protocol)
[9] = inhibitors of Chlamydomonas gravitaxis, primary screen, whole organism, Chlamydomonas reinhardtii, WT vs cilia-less mutant, absorbance, 96-well (AID 463189); conditions: OD600 absorbance, 2 days, at 10 µM, stronger effect = higher value;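 also: 0% = wild type cc124 cells in DMSO and 100% = ciliumless bld1 mutant cells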
[10] = inhibitors of Sendai virus-induced IRF3 signaling, primary screen, TLR/RLR signaling modifier project, cell-based, Sendai virus stimulus, luciferase, 10K MLSCN set (AID 602276;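 active = inhibition at or above 50% at 10 µM; inactive = inhibition below 50%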;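 also: firefly luciferase from ISG56 promoter only with Renilla not read in this screen; 0% = Sendai virus plus DMSO and 100% = medium plus DMSO without virus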); conditions: HEK293 RL24 IRF3 luciferase reporter, at 10 µM, stronger effect = higher value
[11] = inhibitors of poly I:C-induced TLR3 signaling, primary screen, cell-based, poly I:C stimulus, luciferase, 10K MLSCN set (AID 602277;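 active = inhibition of the reporter signal at or above 50%; inactive = inhibition below 50%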); conditions: HEK293-TLR3 RL24 IRF3 luciferase reporter, at 10 µM, stronger effect = higher value
[12] = measured here: cell density z-score
[13] = measured here: nuclear c-Myc green intensity z-score
[14] = measured here: nuclear pErk red intensity z-score, stronger effect = higher value

Chain of Voltage-gated potassium channel subunit beta-2 (Rattus norvegicus) (P62483 whole entry, looked up): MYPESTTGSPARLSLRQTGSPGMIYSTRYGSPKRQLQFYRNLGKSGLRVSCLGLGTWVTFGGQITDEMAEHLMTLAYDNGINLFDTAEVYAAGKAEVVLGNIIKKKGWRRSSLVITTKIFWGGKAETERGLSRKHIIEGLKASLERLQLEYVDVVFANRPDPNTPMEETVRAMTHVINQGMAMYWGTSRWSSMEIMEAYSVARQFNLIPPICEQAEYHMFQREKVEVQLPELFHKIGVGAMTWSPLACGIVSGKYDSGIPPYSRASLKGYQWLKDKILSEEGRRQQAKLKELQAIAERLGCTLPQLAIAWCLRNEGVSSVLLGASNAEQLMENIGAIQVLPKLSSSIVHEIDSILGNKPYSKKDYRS
Chain of Alpha-2C adrenergic receptor (Homo sapiens) (P18825 whole entry, looked up): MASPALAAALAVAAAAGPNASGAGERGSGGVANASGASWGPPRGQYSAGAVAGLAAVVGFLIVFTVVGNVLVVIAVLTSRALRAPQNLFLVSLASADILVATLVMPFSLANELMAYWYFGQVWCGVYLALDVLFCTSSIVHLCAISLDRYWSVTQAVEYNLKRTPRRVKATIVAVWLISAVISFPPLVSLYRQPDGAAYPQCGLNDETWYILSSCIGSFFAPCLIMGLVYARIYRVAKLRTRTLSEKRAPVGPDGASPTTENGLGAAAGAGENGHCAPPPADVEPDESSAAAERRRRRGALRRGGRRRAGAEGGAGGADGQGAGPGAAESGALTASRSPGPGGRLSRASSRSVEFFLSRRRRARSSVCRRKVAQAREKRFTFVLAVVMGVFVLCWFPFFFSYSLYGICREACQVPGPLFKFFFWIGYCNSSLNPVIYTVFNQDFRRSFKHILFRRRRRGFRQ
Chain of Dual specificity protein phosphatase 6 (Homo sapiens) (Q16828 whole entry, looked up): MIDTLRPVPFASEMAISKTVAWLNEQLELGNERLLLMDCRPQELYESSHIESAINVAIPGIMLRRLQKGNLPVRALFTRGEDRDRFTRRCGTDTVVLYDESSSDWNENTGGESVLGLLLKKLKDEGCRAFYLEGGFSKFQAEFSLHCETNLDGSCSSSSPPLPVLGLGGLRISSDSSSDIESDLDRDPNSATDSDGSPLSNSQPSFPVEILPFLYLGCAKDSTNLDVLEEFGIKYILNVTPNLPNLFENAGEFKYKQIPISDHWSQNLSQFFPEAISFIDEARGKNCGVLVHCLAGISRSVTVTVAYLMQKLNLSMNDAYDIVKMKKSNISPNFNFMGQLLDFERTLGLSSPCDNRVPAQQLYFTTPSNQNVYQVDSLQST

For `CC1(C)O[C@@H]2C[C@H]3[C@@H]4CCC5=CC(=O)C=C[C@]5(C)[C@@]4(F)[C@@H](O)C[C@]3(C)[C@]2(C(=O)CO)O1`, the inhibition of aggregation [1] was -6.5% (inactive), the nuclei count [1] was 62.6% and the inhibition [2] was -115% (inactive). The nuclei count [2] was 116%, the z-score [3, 12] was 0.696 and the z-score [3, 13] was -0.511. The z-score [3, 14] was -0.313, the inhibition [4] was -2.46% (inactive) and the fluorescence slope [5] was -0.515 (inactive). The NADPH fluorescence slope [6] was -2.4e-05 (inactive), the slope [7] was 0.00512 (inactive) and the outcome [8] was “inactive”. For the same compound, the inhibition [9] was -13.3% (inactive), the inhibition [10] was -3.36% (inactive) and the inhibition [11] was 10.8% (inactive).

For `CN(C)CCCN1c2ccccc2Sc2ccc(C(F)(F)F)cc21`, the inhibition of aggregation [1] was 12.5% (inactive), the nuclei count [1] was 99.9% and the inhibition [2] was -14.6% (inactive). It also gave a nuclei count [2] of 95.5%, a z-score [3, 12] of -0.783 and a z-score [3, 13] of 0.801. The z-score [3, 14] was -0.407, the inhibition [4] was 13.3% (inactive) and the fluorescence slope [5] was -0.487 (inactive). For the same compound, the NADPH fluorescence slope [6] was -8.7e-05 (inactive), the slope [7] was 0.00341 (inactive) and the outcome [8] was “inactive”. The inhibition [9] was 81.9% (active) and 163% (active), the inhibition [10] was 18% (inactive) and the inhibition [11] was 38.3% (inactive).

With `CCc1nc(N)nc(N)c1-c1ccc(Cl)cc1` the inhibition of aggregation [1] was -35.2% (inactive), the nuclei count [1] was 76.3% and the inhibition [2] was -93.1% (inactive). It also gave a nuclei count [2] of 108%, a z-score [3, 12] of -1.21 and a z-score [3, 13] of 2.44. For the same compound, the z-score [3, 14] was -0.22, the inhibition [4] was 12.4% (inactive) and the fluorescence slope [5] was -0.503 (inactive). For the same compound, the NADPH fluorescence slope [6] was 1.5e-05 (inactive), the slope [7] was 0.00459 (inactive) and the outcome [8] was “inactive”. For the same compound, the inhibition [9] was 37.1% (inactive), the inhibition [10] was 18.7% (inactive) and the inhibition [11] was -1.71% (inactive).

In the case of `CC(C)NCC(O)COc1ccc(CC(N)=O)cc1` (stereo not given), the inhibition of aggregation [1] is reported as -3.8% (inactive), the nuclei count [1] is reported as 97.3% and the inhibition [2] is reported as -96.5% (inactive). For the same compound, the nuclei count [2] was 135%, the z-score [3, 12] was -1.26 and the z-score [3, 13] was -0.177. The z-score [3, 14] was -0.441, the inhibition [4] was -2.46% (inactive) and the fluorescence slope [5] was -0.47 (inactive). The NADPH fluorescence slope [6] was 1.8e-05 (inactive), the slope [7] was 0.00481 (inactive) and the outcome [8] was “inactive”. The inhibition [9] was -6.18% (inactive) and -8.19% (inactive), the inhibition [10] was -12.5% (inactive) and the inhibition [11] was -8.56% (inactive).

With `CN(C)C(=O)Oc1ccc[n+](C)c1` the inhibition of aggregation [1] was -10% (inactive), the nuclei count [1] was 104% and the inhibition [2] was -27% (inactive). The nuclei count [2] was 132%, the z-score [3, 12] was -0.869 and the z-score [3, 13] was 0.159. The z-score [3, 14] was 0.378, the inhibition [4] was 13.3% (inactive) and the fluorescence slope [5] was -0.448 (inactive). For the same compound, the NADPH fluorescence slope [6] was -5.3e-05 (inactive), the slope [7] was 0.005 (inactive) and the outcome [8] was “inactive”. For the same compound, the inhibition [9] was -1.87% (inactive) and 14.9% (inactive), the inhibition [10] was 6.65% (inactive) and the inhibition [11] was 26.9% (inactive).

In the case of `COc1cc(C2Oc3cc(C4Oc5cc(O)cc(O)c5C(=O)C4O)ccc3OC2CO)ccc1O` (stereo not given), the inhibition of aggregation [1] is reported as 15.4% (inactive), the nuclei count [1] is reported as 94.5% and the inhibition [2] is reported as -86.6% (inactive). The nuclei count [2] was 118%, the z-score [3, 12] was -0.357 and the z-score [3, 13] was 0.711. For the same compound, the z-score [3, 14] was -0.479, the inhibition [4] was -8.38% (inactive) and the fluorescence slope [5] was -0.479 (inactive). The NADPH fluorescence slope [6] was 1.9e-05 (inactive), the slope [7] was 0.00477 (inactive) and the outcome [8] was “inactive”. For the same compound, the inhibition [9] was -8.52% (inactive), the inhibition [10] was -16.8% (inactive) and the inhibition [11] was -16.2% (inactive).

For `C[C@]12C=CC(=O)C=C1CC[C@H]1[C@@H]3C[C@@H](O)[C@](O)(C(=O)CO)[C@@]3(C)C[C@H](O)[C@@]12F`, the inhibition of aggregation [1] was 23.7% (inactive), the nuclei count [1] was 50.2% and the inhibition [2] was -61.6% (inactive). For the same compound, the nuclei count [2] was 117%, the z-score [3, 12] was -0.539 and the z-score [3, 13] was 1.04. For the same compound, the z-score [3, 14] was -0.0271, the inhibition [4] was 15.3% (inactive) and the fluorescence slope [5] was -0.508 (inactive). The NADPH fluorescence slope [6] was -6.2e-05 (inactive), the slope [7] was 0.0055 (inactive) and the outcome [8] was “inactive”. The inhibition [9] was 6.05% (inactive) and 21.3% (inactive), the inhibition [10] was 13.3% (inactive) and the inhibition [11] was 37.9% (inactive).

For `O=C1NC(=O)C(c2ccccc2)(c2ccccc2)N1`, the inhibition of aggregation [1] was -21.7% (inactive), the nuclei count [1] was 101% and the inhibition [2] was 23.3% (inactive). It also gave a nuclei count [2] of 102%, a z-score [3, 12] of 0.136 and a z-score [3, 13] of -0.248. For the same compound, the z-score [3, 14] was -1.03, the inhibition [4] was 3.59% (inactive) and the fluorescence slope [5] was -0.471 (inactive). For the same compound, the NADPH fluorescence slope [6] was 3.3e-05 (inactive), the slope [7] was 0.00448 (inactive) and the outcome [8] was “inactive”. For the same compound, the inhibition [9] was 2.61% (inactive) and -21.3% (inactive), the inhibition [10] was -7.98% (inactive) and the inhibition [11] was -7.53% (inactive).

With `CN(C)CCCN1c2ccccc2Sc2ccccc21` the inhibition of aggregation [1] was 3.5% (inactive), the nuclei count [1] was 100% and the inhibition [2] was 3.6% (inactive). It also gave a nuclei count [2] of 110%, a z-score [3, 12] of 0.654 and a z-score [3, 13] of 0.845. The z-score [3, 14] was -0.156, the inhibition [4] was 11.3% (inactive) and the fluorescence slope [5] was -0.511 (inactive). For the same compound, the NADPH fluorescence slope [6] was -7e-05 (inactive), the slope [7] was 0.00267 (inactive) and the outcome [8] was “inactive”. For the same compound, the inhibition [9] was 8.93% (inactive) and 48% (inactive), the inhibition [10] was 6.01% (inactive) and the inhibition [11] was 34.6% (inactive).

For `CC(=O)OCC(=O)[C@@]1(O)CC[C@H]2[C@@H]3CCC4=CC(=O)C=C[C@]4(C)[C@H]3[C@@H](O)C[C@@]21C`, the inhibition of aggregation [1] was -0.6% (inactive), the nuclei count [1] was 67.7% and the inhibition [2] was -93.5% (inactive). For the same compound, the nuclei count [2] was 130%, the z-score [3, 12] was -0.00243 and the z-score [3, 13] was 0.765. For the same compound, the z-score [3, 14] was -0.773, the inhibition [4] was 9.37% (inactive) and the fluorescence slope [5] was -0.506 (inactive). For the same compound, the NADPH fluorescence slope [6] was 4.9e-06 (inactive), the slope [7] was 0.00476 (inactive) and the outcome [8] was “inactive”. For the same compound, the inhibition [9] was 24.9% (inactive), the inhibition [10] was -13.7% (inactive) and the inhibition [11] was -1.49% (inactive).

In the case of `CCc1cccc2c3c([nH]c12)C(CC)(CC(=O)O)OCC3` (stereo not given), the inhibition of aggregation [1] is reported as 3.6% (inactive), the nuclei count [1] is reported as 111% and the inhibition [2] is reported as -122% (inactive). For the same compound, the nuclei count [2] was 126%, the z-score [3, 12] was -0.0395 and the z-score [3, 13] was 0.0959. For the same compound, the z-score [3, 14] was -0.905, the inhibition [4] was -0.493% (inactive) and the fluorescence slope [5] was -0.442 (inactive). The NADPH fluorescence slope [6] was -6.2e-05 (inactive), the slope [7] was 0.00464 (inactive) and the outcome [8] was “inactive”. For the same compound, the inhibition [9] was -6.89% (inactive) and 27.4% (inactive), the inhibition [10] was 10.1% (inactive) and the inhibition [11] was 33.6% (inactive).
